# Measurements from PubChem BioAssay.
# Several values for one entry are separate records, joined by “and”; a condition that tells them apart may be missing. Equal values may be shown once. Activity calls are given as the source filed them. Rule as the data show it, unless noted: active = inhibition above about 80%; inactive = the rest.
# Assays:
# [1] = tested on: Aerobactin synthetase IucA (Klebsiella pneumoniae); assay: inhibition of K. pneumoniae IucA enzyme – biochemical, Tocris library, absorbance (AID 1345561; call rule not given here;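 also: 100% = enzyme without compound and 0% = no enzyme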); conditions: purified IucA enzyme assay, absorbance (OD) read-out; stronger effect = lower value;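 tested at 8 µM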
# [2] = viability loss with induced miR-34 in A549 – imaging, A549 dox-inducible miR-34, nuclei and caspase counts, primary screen (AID 1347080;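 active = compounds whose cell count with miR-34 switched on is under 0.7 times the count with it off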); conditions: A549 miR-34 inducible, Hoechst nuclei count, 48 h
# [3] = blockers of cellular phospholipid synthesis – cell-based, LOPAC library, screen 4, primary screen (AID 1347384; call rule not given here); conditions: animal cells, phospholipid biosynthesis inhibition screen; at 10 µM
# [4] = galactose survival enhancers in mitochondrial complex I cybrids – cell-based, galactose medium, ATP luminescence, primary screen (AID 1645843;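 active = z-score of at least 1.8 in each of two replicates, scored against plate mean and spread of sample wells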;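 also: positive z means more ATP and so rescue of galactose-driven cybrid death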); conditions: complex I mutant cybrid cells, 72 h, stronger effect = higher value
# [5] = MELAS cybrid and Rieske KO viability enhancers – cell-based, MELAS cybrids, Rieske KO mouse fibroblasts, CellTiter-Glo, primary screen (AID 1508586;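 active = mean z-score across replicates of 1.96 or higher in either the MELAS or the Rieske mutant cell line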;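 also: z relative to plate mean and SD of compound and empty wells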); conditions: low glucose
# [6] = growth inhibition, single agent or in combination, cell-based, chromothripsis tumors, cisplatin or BGB combos (AID 1671449); conditions: LFS_MB_P medulloblastoma cells;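 also: cells exposed for 96 hours; 0% = vehicle DMSO and 100% = killing by high DMSO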
# [7] = growth inhibition, single agent and combos, cell-based, chromothripsis tumors, cisplatin or BGB combos (AID 1671450); conditions: HDN33 neuroblastoma cells, stronger effect = higher value;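 also: cells exposed to compound for four days; 0% = vehicle DMSO and 100% = cell killing by high DMSO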
# [8] = growth inhibition, single agents and combos, ICB984, cell-based, cisplatin or BGB combos, synergistic combos for chromothripsis tumors (AID 1671451; call rule not given here;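 also: cells exposed for 96 hours before readout; 0% = vehicle DMSO and 100% = killing by high DMSO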); conditions: ICB984 medulloblastoma cells, drug combinations, stronger effect = higher value
# [9] = growth inhibition, single agents and combos, LFS_MB_1R, cell-based, cisplatin or BGB combos, synergistic combos for chromothripsis tumors (AID 1671452); conditions: LFS_MB_1R medulloblastoma cells, stronger effect = higher value;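 also: cells exposed for 96 hours before readout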
# [10] = growth inhibition, single agents and combos, HTB85, cell-based, BGB or cisplatin IC20 combos, synergistic combos for chromothripsis tumors (AID 1671453); conditions: HTB85 osteosarcoma cells, drug combinations, stronger effect = higher value;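 also: cells exposed for 96 hours before readout; 0% = vehicle DMSO and 100% = high DMSO killing control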
# [11] = growth inhibition, single agents and combos, CRL2098, cell-based, BGB or cisplatin IC20 combos, synergistic combos for chromothripsis tumors (AID 1671454); conditions: CRL2098 osteosarcoma cells, drug combinations, stronger effect = higher value;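 also: cells exposed for 96 h before readout; 0% = vehicle DMSO and 100% = killing by high DMSO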
# [12] = growth inhibition, single agents and combos, HD-MB03, cell-based, BGB or cisplatin IC20 combos, synergistic combos for chromothripsis tumors (AID 1671455; in the data active = inhibition above about 83%;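 also: 0% = vehicle DMSO and 100% = high DMSO as cytotoxic control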); conditions: HD-MB03 medulloblastoma cells, stronger effect = higher value
# [13] = growth inhibition, single agents and combos, UWB1.289, cell-based, BGB or cisplatin combos, synergistic combos for chromothripsis tumors (AID 1671456); conditions: UWB1.289 ovarian carcinoma cells, stronger effect = higher value;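 also: cells exposed to compound for four days; 0% = vehicle DMSO and 100% = killing by high DMSO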
# [14] = growth inhibition, single agents and combos, LFS_MB_2R, cell-based, cisplatin combos, synergistic combos for chromothripsis tumors (AID 1671457); conditions: LFS_MB_2R medulloblastoma cells, stronger effect = higher value;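 also: cells exposed to compound for four days before readout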
# [15] = growth inhibition, MDA-MB-436, cell-based, BGB or cisplatin combos, synergistic combos for chromothripsis tumors (AID 1671458; call rule not given here;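 also: cells exposed for 96 hours; 0% = vehicle DMSO and 100% = killing by high DMSO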); conditions: MDA-MB-436 breast carcinoma growth inhibition, drug combinations, stronger effect = higher value
# [16] = UWB1.289_BRCA1 ovarian cancer growth, cell-based, BGB or cisplatin combinations (AID 1671459); conditions: UWB1.289 BRCA1 ovarian carcinoma, drug combinations, stronger effect = higher value
# [17] = drug combination toxicity in non-malignant astrocytes – cell-based, BGB or cisplatin IC20 combos, cytotoxicity control for chromothriptic childhood tumor combination screen (AID 1671460); conditions: Human astrocytes, viability inhibition, drug combinations, at 0.5 µM, stronger effect = higher value;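 also: cells exposed to compounds for 96 hours before viability readout; 0% = vehicle and 100% = killing control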
# [18] = BT084 cell growth, single and combined drugs, ICGC_MB145, cisplatin and BGB IC40 combos (AID 1671461); conditions: BT084 medulloblastoma cells, drug combinations, stronger effect = higher value;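 also: cells exposed to drugs for 96 hours; 0% = vehicle DMSO and 100% = high DMSO full killing control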
# [19] = RCMB18 cell growth, single agent and combined, cisplatin and BGB IC40 combos (AID 1671462); conditions: RCMB18 medulloblastoma cells, stronger effect = higher value;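 also: cells exposed to compound for four days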
# [20] = CRL1545 cell growth, single agent and combined, cisplatin and BGB IC20 combos (AID 1671464); conditions: CRL1545 osteosarcoma cells, stronger effect = higher value;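 also: cells exposed to compound for 96 hours before readout; 0% = vehicle DMSO and 100% = high DMSO killing control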
# [21] = stronger effect = lower value, cell number ratio, induced over uninduced
# [22] = measured here: relative caspase fold change +Dox/-Dox
# [23] = measured here: total cells with miR-34 induction, stronger effect = lower value
# [24] = measured here: total cells without miR-34 induction
# [25] = measured here: combination with BGB IC40, at 0.05 µM
# [26] = measured here: with BGB IC20 combination, at 0.5 µM
# [27] = measured here: with cisplatin IC20 combination, at 0.5 µM
# [28] = measured here: combination with cisplatin, at 0.5 µM
# [29] = measured here: combination with cisplatin, at 5 µM
structure (smiles),measurement,setting,value
NS(=O)(=O)c1cccc2c1c([N+](=O)[O-])cc1[nH]c(=O)c(=O)[nH]c12,remaining activity,[1],96.2% (inactive)
same,fold change,[2]; [21],0.919 (inactive)
same,fold change,[2]; [22],0.625
same,cell count,[2]; [23],8900
same,cell count,[2]; [24],9680
same,outcome,[3],inactive
same,z-score,[4],-0.025 (inactive)
O=C(COc1cccc2c(=O)[nH]ccc12)c1ccccc1,remaining activity,[1],129% (inactive)
same,fold change,[2]; [21],0.93 (inactive) and 0.917 (inactive)
same,fold change,[2]; [22],0.39 and 1.29
same,cell count,[2]; [23],8870 and 8400
same,cell count,[2]; [24],9530 and 9170
same,z-score,"[5]; MELAS cybrid survival, CellTiter-Glo 48 h, stronger effect = higher value",-0.468 (inactive)
same,z-score,"[5]; Rieske KO mouse fibroblast survival, CellTiter-Glo 72 h",0.438
same,z-score,[4],-0.28 (inactive)
same,inhibition,"[6]; at 0.5 µM, stronger effect = higher value",-16.5% (inactive)
same,inhibition,"[6]; measured here: combination with BGB IC20, at 0.005 µM",-16.8%
same,inhibition,"[6]; measured here: combination with BGB IC40, at 0.005 µM",-36.3%
same,inhibition,[6]; [25],-53.7%
same,inhibition,"[6]; measured here: combination with cisplatin, at 0.5 µM, stronger effect = higher value",-36.1%
same,inhibition,"[6]; measured here: combination with cisplatin, at 5 µM, stronger effect = higher value",-39.6%
same,inhibition,"[7]; BGB combo, at 5 µM",-30.5%
same,inhibition,[7]; at 0.5 µM,-19.3% (inactive)
same,inhibition,"[7]; cisplatin combo, at 5 µM",0.128%
same,inhibition,[7]; [26],-14.4%
same,inhibition,[7]; [27],-33.6%
same,inhibition,"[7]; single agent, at 5 µM",5.27%
same,inhibition,"[8]; BGB IC20 combo, at 0.005 µM",-2.15%
same,inhibition,"[8]; BGB IC40 combo, at 0.005 µM",-17.7%
same,inhibition,"[8]; BGB IC40 combo, at 0.05 µM",-10.1%
same,inhibition,[8]; at 0.5 µM,-21.4% (inactive)
same,inhibition,"[8]; cisplatin combo, at 0.05 µM",-14.1%
same,inhibition,"[8]; cisplatin combo, at 0.5 µM",-12.6%
same,inhibition,"[8]; cisplatin combo, at 5 µM",-29.1%
same,inhibition,"[8]; measured here: 5 uM single agent, at 5 µM",-6.87%
same,inhibition,[9]; at 0.5 µM,-3.67% (inactive)
same,inhibition,[9]; [25],3.04%
same,inhibition,[9]; [28],4.91%
same,inhibition,[9]; [29],-55.9%
same,inhibition,[10]; at 0.5 µM,-2.5% (inactive)
same,inhibition,"[10]; measured here: with BGB IC20, at 0.5 µM",-2.96%
same,inhibition,"[10]; measured here: with BGB IC20, at 5 µM",-14.8%
same,inhibition,"[10]; measured here: with cisplatin IC20, at 0.5 µM",-15.8%
same,inhibition,"[10]; measured here: with cisplatin IC20, at 5 µM",-9.52%
same,inhibition,"[10]; single agent, at 5 µM",-11.8%
same,inhibition,[11]; at 0.5 µM,-77.2% (inactive)
same,inhibition,"[11]; measured here: combination with BGB at IC20, at 0.5 µM",-43.7%
same,inhibition,"[11]; measured here: combination with cisplatin at IC20, at 0.5 µM",-122%
same,inhibition,[12]; at 0.5 µM,-12.7% (inactive)
same,inhibition,"[12]; measured here: combo with BGB at IC20, at 0.5 µM",-9.35%
same,inhibition,"[12]; measured here: combo with cisplatin at IC20, at 0.5 µM",-24.1%
same,inhibition,[13]; at 0.5 µM,-8.68% (inactive)
same,inhibition,"[13]; measured here: inhibition with BGB combination, at 0.05 µM",-22.4%
same,inhibition,"[13]; measured here: inhibition with cisplatin combination, at 0.05 µM",-23.8%
same,inhibition,[14]; at 0.5 µM,-15.2% (inactive)
same,inhibition,[14]; [28],-23.3%
same,inhibition,[14]; [29],-11.3%
same,inhibition,[15]; at 0.5 µM,-8.48% (inactive)
same,inhibition,"[15]; measured here: BGB combination, at 0.5 µM",-12.1%
same,inhibition,"[15]; measured here: BGB combination, at 5 µM",-20.7%
same,inhibition,"[15]; measured here: cisplatin combination, at 0.5 µM",-11.8%
same,inhibition,"[15]; measured here: cisplatin combination, at 5 µM",-15.5%
same,inhibition,"[16]; BGB combination, concentration series, at 5 µM",17.1%
same,inhibition,[16]; at 0.5 µM,-4.72% (inactive)
same,inhibition,"[16]; cisplatin combination, concentration series, at 5 µM",-1.24%
same,inhibition,[17],18.8% (inactive)
same,inhibition,[17]; measured here: combo with BGB IC20,3.19%
same,inhibition,[17]; measured here: combo with cisplatin IC20,27.2%
same,inhibition,[18]; at 0.5 µM,-16.5% (inactive)
same,inhibition,"[18]; cisplatin combination, at 0.5 µM",-34.9%
same,inhibition,"[18]; cisplatin combination, at 5 µM",-2.7%
same,inhibition,"[18]; measured here: BGB IC40 combination 0.05 uM, at 0.05 µM",-29.5%
same,inhibition,"[18]; single agent, at 5 µM",2.36%
same,inhibition,[19]; at 0.5 µM,-1.53% (inactive)
same,inhibition,"[19]; cisplatin combo, at 5 µM",-22.8%
same,inhibition,"[19]; measured here: BGB IC40 combination, at 0.05 µM",-14.7%
same,inhibition,[19]; [28],-4%
same,inhibition,"[19]; single agent, at 5 µM",-18.5%
same,inhibition,[20]; at 0.5 µM,-12.7% (inactive)
same,inhibition,[20]; [26],-33.3%
same,inhibition,[20]; [27],-4%
same,inhibition,"[20]; single agent, at 0.05 µM",2.29%
same,inhibition,"[20]; single agent, at 5 µM",-29.9%
